Assay outcomes from PubChem BioAssay.
Hits are enriched below; roughly 6.2% of the tested compounds scored in any of these assays.
NTR1 agonist – agonists of human neurotensin receptor NTR1; P30989; NTR1-U2OS beta-arrestin-GFP spot imaging, agonist mode; activation, % at 20 µM; hit rate 0.17% among 330,000; AID 493036;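 active means activation at or above 40% of the spot to cytoplasm intensity ratio, with at least 20 cells analyzed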
Target sequence (P30989 whole entry, looked up): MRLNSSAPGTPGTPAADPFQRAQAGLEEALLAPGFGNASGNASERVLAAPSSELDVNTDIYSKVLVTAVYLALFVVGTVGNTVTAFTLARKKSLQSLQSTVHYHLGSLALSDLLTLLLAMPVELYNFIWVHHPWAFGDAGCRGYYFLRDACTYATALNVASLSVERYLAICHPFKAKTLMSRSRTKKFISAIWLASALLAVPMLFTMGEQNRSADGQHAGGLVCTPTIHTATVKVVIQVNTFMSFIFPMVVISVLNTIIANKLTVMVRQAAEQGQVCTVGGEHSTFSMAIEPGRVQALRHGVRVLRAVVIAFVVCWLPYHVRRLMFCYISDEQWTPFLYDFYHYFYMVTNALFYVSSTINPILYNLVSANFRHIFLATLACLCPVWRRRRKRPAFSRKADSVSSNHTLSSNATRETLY
SUMO Mot1 rescue – SUMOylation pathway inhibition by Mot1-301 growth rescue; S. cerevisiae Mot1-301 growth rescue, ATP luminescence, 38.5C; percent above DMSO median, 100 means doubled; growth rescue, % at 18.8 µM; hit rate 1% among 320,000;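 active means every valid replicate shows activation above 250% relative to neutral control wells; inactive means the rest, any valid replicate at or below 250%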
AHR act – activates the human aryl hydrocarbon receptor. P35869. AHR-responsive luciferase reporter cells, luminescence. activation, % at 5 µM. hit rate 2.5% among 320,000; in the data active means activation above about 47%
AI-2 QS modul – modulates the Vibrio harveyi AI-2 quorum sensing system | Vibrio harveyi JMH597 AI-2 luminescence/OD600 ratio, 9 h; active compounds read low; strain lacks LuxN and CqsS sensors; 0 = neutral-control median | activity change, % at 7.5 µM | hit rate 0.4% among 300,000 | AID 2094; in the data active means activity change below about -75%, passing the limit was not always enough;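 further: luminescence divided by OD600 gain over 9 h not by final OD600 alone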
Cardio protect – modulators protecting cardiomyocytes from myocardial damage; H9c2 cardiomyocytes, H2O2 injury protection, ATPLite, 2 h; protection from H2O2 cell death, % at 20 µM; hit rate 0.63% among 360,000; AID 588492;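 active means compounds giving at least 50% protection of heart cells from peroxide-induced death in the single-dose screen, raw or plate-pattern-corrected value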
NR3A LBD binder – NR3A (human) ligand-binding domain modulation. NR3A LBD differential scanning fluorimetry, Tm shift; 0% = protein alone, 100% = glycine-bound protein. Tm shift relative to glycine control, % at 25 µM. hit rate 2.5% among 340,000. AID 1259313;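 active means melting temperature shift of at least 10% of the positive control shift, at one fixed dose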
A number is an active result.

CN(C)c1ccc(NC(=O)C2C3C=CC(C3)C2C(=O)O)cc1 (centres undefined) was read as NTR1 agonist inactive, SUMO Mot1 rescue inactive, AI-2 QS modul inactive, Cardio protect inactive and NR3A LBD binder inactive.
Screening CC(=O)Nc1cccc(-c2cc(NC=O)c3ncc(-c4ccc(C(C)=O)cc4)n3c2)c1 returned Cardio protect 93.
For Cc1ccc(NN2C(=O)C=C(c3ccc(Cl)cc3)C2=O)cc1 the results were NTR1 agonist inactive, SUMO Mot1 rescue 572, AHR act inactive, AI-2 QS modul inactive, Cardio protect inactive and NR3A LBD binder inactive.
Screening C=CCc1cccc(/C=N/NC(=O)CNc2ccccc2OC)c1O returned NTR1 agonist inactive, SUMO Mot1 rescue inactive, AHR act 61, AI-2 QS modul inactive, Cardio protect 63 and NR3A LBD binder 13.
For COc1ccc(C2/C(=C(\O)c3ccc4c(c3)CC(C)O4)C(=O)C(=O)N2Cc2cccnc2)c(OC)c1 (centres undefined) the results were NTR1 agonist inactive, SUMO Mot1 rescue inactive, AHR act inactive, AI-2 QS modul inactive, Cardio protect inactive and NR3A LBD binder inactive.
Screening N#CC1(NC(=O)CSc2nnc(C3CC3)n2C2CC2)CCCCC1 returned NTR1 agonist inactive, SUMO Mot1 rescue inactive, AHR act inactive, Cardio protect inactive and NR3A LBD binder inactive.
For O=C(NCCc1ccccc1)c1c(F)cccc1F the results were NTR1 agonist inactive, SUMO Mot1 rescue inactive, AHR act inactive, AI-2 QS modul inactive, Cardio protect inactive and NR3A LBD binder inactive.
Screening Nc1cc2c(cc1N)-c1ccccc1C2 returned Cardio protect inactive and NR3A LBD binder inactive.
For COc1ccc(-n2c(SCC(=O)N(C)c3ccccc3)nc3c([nH]c4ccccc43)c2=O)cc1OC the results were NTR1 agonist inactive, SUMO Mot1 rescue inactive, AHR act inactive, AI-2 QS modul inactive, Cardio protect inactive and NR3A LBD binder inactive.
On1c(-c2ccccc2)nc2ccccc21 was read as NTR1 agonist inactive, SUMO Mot1 rescue inactive, AHR act inactive, AI-2 QS modul inactive, Cardio protect inactive and NR3A LBD binder inactive.
Screening CC(C)(C)C(=O)OCc1cn(-c2ccc(Cl)cc2)nn1 returned NTR1 agonist inactive, AHR act inactive, AI-2 QS modul inactive, Cardio protect inactive and NR3A LBD binder inactive.
CCOc1ccccc1CNC(=O)C1Cc2cc(S(=O)(=O)N3CCCCC3)ccc2N1C(C)=O (centres undefined) was read as NTR1 agonist inactive, SUMO Mot1 rescue inactive, AHR act inactive, AI-2 QS modul inactive, Cardio protect inactive and NR3A LBD binder inactive.
Screening Cc1cc(=O)[nH]c2c1c(C)nn2-c1ccccc1 returned NTR1 agonist inactive, SUMO Mot1 rescue inactive, AHR act 62, AI-2 QS modul inactive, Cardio protect inactive and NR3A LBD binder inactive.
NS(=O)(=O)c1ccc(Nc2nc(-c3ccc(F)cc3)cs2)cc1 was read as NTR1 agonist inactive, SUMO Mot1 rescue inactive, AHR act inactive, AI-2 QS modul inactive, Cardio protect inactive and NR3A LBD binder 25.4.
Cc1ccc(NC(=O)Nc2cc(S(C)(=O)=O)ccc2Cl)cc1 was read as NTR1 agonist inactive, SUMO Mot1 rescue inactive, AHR act 47.0, AI-2 QS modul inactive, Cardio protect inactive and NR3A LBD binder inactive.
`Fc1ccc(NC(=S)N2CCCN(c3ccc(C(F)(F)F)cn3)CC2)c(F)c1` gave NTR1 agonist inactive, SUMO Mot1 rescue inactive, AHR act inactive, AI-2 QS modul inactive, Cardio protect inactive and NR3A LBD binder inactive.
Cc1cc(C)c(S(=O)(=O)Nc2ccc3c4c(cccc24)CC3)c(C)c1 was read as NTR1 agonist inactive, SUMO Mot1 rescue inactive, AHR act inactive, AI-2 QS modul inactive, Cardio protect inactive and NR3A LBD binder inactive.
Screening CNc1cc([N+](=O)[O-])ccc1N/C=C/C(=O)c1ccc2c(c1)OCO2 returned NTR1 agonist inactive, SUMO Mot1 rescue inactive, AHR act inactive, AI-2 QS modul inactive, Cardio protect inactive and NR3A LBD binder 13.
`CCCCn1c(N)c(N(CC(C)C)C(=O)c2ccc(S(=O)(=O)N3CCCCCC3)cc2)c(=O)[nH]c1=O` gave NTR1 agonist inactive, SUMO Mot1 rescue inactive, AHR act inactive, AI-2 QS modul inactive, Cardio protect inactive and NR3A LBD binder inactive.
